KB-V1 MDR tox = kills drug-selected multidrug resistant KB-V1 cells; KB-V1 MDR cells viability, CellTiter-Glo, 72 h; Potency, µM (series often up to 46.1 µM), usual class: cytotoxic; 400,000 compounds, 3.4% hits; note: % is set by controls: 0 for no effect and ±100 for the full control effect; nearly all actives have a fitted effect of over 60% in size
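Compound-treated KB-V1 multidrug-resistant cells, 72 h, 37 degrees C; viability by CellTiter-Glo. Fitted qHTS curves give the values.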
HT1080 IDH1KD tx = kills HT-1080 cells with IDH1 knockdown; HT-1080 IDH1 knockdown viability, ATP luminescence, 48 h; Potency, µM (doses to about 46.1 µM), inactives show at the top dose activity, negative = toxicity, actives largely listed as cytotoxic; 360,000 compounds, 2% hits;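 note: 0% = DMSO wells and -100% = cell-free medium wells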
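Luminescent ATP read-out (CellTiter-Glo, 10 min at room temperature) after 48 h compound exposure at 37 °C gave viability of IDH1-knockdown HT-1080 cells. Activity was normalised to DMSO and cell-free wells, then fitted as concentration-response curves.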
HT1080NT lethal = kills 2HG-producing HT-1080-NT fibrosarcoma cells | HT-1080-NT fibrosarcoma viability, CellTiter-Glo ATP luminescence, 48 h | Potency, µM (titrated, usually from 46.1 µM), for inactives: at the top dose activity, negative = less viability, hits mostly cytotoxic | 360,000 compounds, 1.6% hits | AID 686970;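 note: NT is the 2HG producing partner of a matched IDH1 knockdown line; 0% = DMSO-treated cells and -100% = media-only wells without cells; nearly all actives have a fitted effect of over 55% in size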
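Read-out is CellTiter-Glo luminescence after 10 minutes at room temperature, following 48 hours' compound treatment of HT-1080-NT cells (750 cells/well, RPMI, 5% FBS, 37 degrees C).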
KB-3-1 cytotox = kills parental KB-3-1 adenocarcinoma cells | KB-3-1 viability, CellTiter-Glo ATP luminescence, 72 h | Potency, µM (titrated, usually from 46.1 µM), hits mostly cytotoxic | 400,000 compounds, 1.4% hits | AID 1347075; note: % is set by controls: 0 for no effect and ±100 for the full control effect; nearly all actives have a fitted effect of over 60% in size
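Cytotoxicity measured as CellTiter-Glo luminescence after 72 h at 37 C. Compound titrations were pinned onto drug-naive KB-3-1 parental adenocarcinoma cells grown in DMEM with 10% FBS, and normalized data fitted to concentration-response curves.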
MCF10A rereplic = inducers of DNA re-replication in MCF 10A breast cells; MCF 10A DNA re-replication, Hoechst nuclear intensity, 48 h; Potency, µM (top dose mostly 46.1 µM), for inactives: at the highest dose activity, positive = re-replication, actives largely listed as activators; 350,000 compounds, 2.9% hits; note: % of control where 0% means no effect; nearly all actives have a fitted effect of over 50% in size
SW480 rereplic = induces DNA re-replication in SW480 colon adenocarcinoma cells | Potency, µM (top dose mostly 46.1 µM), without a hit: at the highest dose re-replication activation, hits mostly activators | 340,000 compounds, 1.8% hits | AID 624297 | SW480 DNA re-replication, Hoechst DNA content imaging, 48 h; note: % of control where 0% means no effect; nearly all actives have a fitted effect of over 55% in size
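250 cells/well; 23 nL cpd via pin tool; 48 hr, 37 C, 5% CO2; Hoechst 40 min; imager read of total nuclear intensity, ex 405/em 500-530 nm.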
* = called active by the depositor; i = inactive; ? = inconclusive; · = not tested or not shown; [ ] = dose if it differs, or a comment. Sampled rows, rich in hits. Any-hit rate of the full collection: about 8%. Calls come from the whole dose curve; as a rule, active = well fitted curve in the direction sought with a large enough effect; inconclusive = small, poorly fitted or top-dose-only effect, or another doubt; inactive = no such curve, though single readings can be large; an effect the other way counts as inactive or inconclusive. Potency is the fitted concentration of half-maximal effect.

SMILES	KB-V1 MDR tox	HT1080 IDH1KD tx	HT1080NT lethal	KB-3-1 cytotox	MCF10A rereplic	SW480 rereplic
CCCN(C(=O)CCc1nc(-c2ccc(C)cc2)no1)c1ccc(OCC)cc1	i	·	·	i	·	·
CCOc1c(OC(C)=O)ccc(/C=C/c2ccc3cccc(OC)c3n2)c1[N+](=O)[O-]	16µM*	-25%	-19%	i	16%	?
O=C(NCc1ccco1)c1csc(Nc2ccccc2Cl)n1	?	-6%	10%	i	?	-7%
COc1ccc(C(CCNCc2ccc(OC(C)C)cc2)c2ccccc2OC)cc1 (stereo not given)	23µM*	?	?	?	?	?
CC1CCCN(C(=O)Cn2c(-c3nonc3N)nc3ccccc32)C1 (stereo not given)	7.3µM*	-4%	10%	i	15%	-3%
CCc1cc(-c2n[nH]c(=S)n2Cc2ccccc2)cs1	21µM*	10%	8%	i	3%	-1%
COc1c(C)cccc1C(=O)Nc1ccc(Cl)c(-c2nc3cc(C)ccc3o2)c1	i	·	·	i	·	·
O=C1CC(c2ccccc2)Cc2nc3ncnn3cc21 (stereo not given)	?	?	11µM*	?	15%	-13%
CC(C)N(C(=O)Cn1c(-c2ccccc2Cl)nc2ccccc21)c1ccccc1	10µM*	0%	-3%	i	-23%	-80%
COc1cc(OC)cc(C(=O)Nc2cc3c(cc2N2CCCC2)n(C)c(=O)c(=O)n3C)c1	i	·	·	i	·	·
CCOc1ccc(NC(=O)c2ccc3nc(Cc4ccccc4)oc3c2)cc1	i	·	·	i	·	·
Cc1cc(C)c(C)c(OCCOCCNCc2ccccc2)c1	15µM*	-10%	-17%	i	?	?
CCOc1ccc(C(O)(c2ccccc2)C(CN2CCCC2)c2ccccc2)cc1 (stereo not given)	i	-3%	?	i	122%	21µM*
COc1cc2cc(OC(C)=O)c3cc4c(cc3c2c(OC)c1OC)OCO4	i	22%	15%	i	·	·
CC(C)CCn1c(=O)c2ccccc2n2c(CN3CCCC3)nnc12	i	10%	0%	i	-3%	-12%
O=C(Nc1ccc(Cl)cc1Cl)c1cnn2c1NC(=C1CC1)C=C2C(F)F	i	·	·	?	·	·
S=C(Nc1ccc(Nc2ccccc2)cc1)Nc1ccccn1	i	16µM*	?	?	24%	?
c1csc(-c2noc(COc3ccc4c(c3)CCCC4)n2)c1	i	1%	-5%	i	15µM*	7%
Cc1ccc(-c2noc(CCC(=O)NCC3CCCO3)n2)cc1 (stereo not given)	21µM*	-23%	-14%	i	0%	12%
CCOc1ccc(C2NC(=O)c3c(COC)cc(C)nc3N2Cc2ccccc2)cc1OC (stereo not given)	i	·	·	i	·	·
O=C(Nc1ccccc1)C12CC3CC(C1)CC(n1cnc([N+](=O)[O-])n1)(C3)C2	i	5%	1%	i	2%	6%
O=C(Nc1cccc(Cl)c1)Nc1nnc(-c2ccncc2)s1	?	10µM*	?	13µM*	5.8µM*	12µM*
COc1ccc(C2CC(c3ccncc3)=NN2c2ccc(S(N)(=O)=O)cc2)cc1 (stereo not given)	i	?	?	i	2.9µM*	18µM*
CC(C)C(NC(=O)C(CC(=O)O)NC(=O)C(CCCCN)NC(=O)C(N)CCCN=C(N)N)C(=O)NC(Cc1ccc(O)cc1)C(=O)O (stereo not given)	·	·	·	·	1%	3%
O=[N+]([O-])c1ccc(S(=O)(=O)N2CCN(Cc3c[nH]c4ccccc34)CC2)cc1	21µM*	5%	-20%	i	19%	3%
SMILES	KB-V1 MDR tox	HT1080 IDH1KD tx	HT1080NT lethal	KB-3-1 cytotox	MCF10A rereplic	SW480 rereplic
COC1(OC)C(/C=C/c2ccc(Cl)cc2)C(C#N)(C#N)C1(OC)OC (stereo not given)	?	21µM*	-23%	?	6.5µM*	?
NS(=O)(=O)c1ccc(CCNc2nn3c(-c4cccc(OC(F)(F)F)c4)cnc3s2)cc1	i	8.2µM*	8.2µM*	?	·	·
CNC(=S)N=Nc1c(O)[nH]c2ccc(C(C)C)cc12	21µM*	-1%	1%	?	3%	-33%
COc1ccc(NC(=O)CSc2nc3ccccc3c(=O)n2CCC(=O)N2CCCCC2)cc1	?	-11%	0%	i	3%	-1%
Clc1ccc(Nc2nc(NCCN3CCOCC3)nc(N3CCOCC3)n2)cc1	?	-14%[9.24 µM]	?	?	?	9.2µM*
CN(C)S(=O)(=O)c1ccc2c(c1)N(CC(=O)N1CCN(c3ccccc3F)CC1)CCS2	?	·	·	i	·	·
Fc1ccccc1NC(=S)N1CCN(C/C=C/c2ccccc2)CC1	16µM*	-2%	0%	?	17%	1%
COc1cccc(-c2nc(-c3ccccn3)no2)c1	?	?	?	?	-4%	-8%
COc1ccc2c(COC(=O)c3cccc(S(=O)(=O)NCC(C)C)c3)cc(=O)oc2c1	i	-23%	-21%	i	?	-38%
Cc1ccc(-c2ccc(=O)n(CC(=O)Nc3ccc(C(C)C)cc3)n2)cc1	i	·	·	i	·	·
COc1ccccc1CN(C)CC(=O)Nc1ccccc1-c1ccccc1	?	-19%	-7%	i	?	1%
COc1ccc(CCNC(=O)c2ccc3c(c2)N(Cc2c(F)cccc2Cl)C(=O)CS3)cc1OC	i	·	·	i	·	·

Assay outcomes as filed in PubChem BioAssay.
